# Assay results published in the supplement of paper PMC7366291.
# Counter-ions that a name gives are not always drawn.
# System: Danio rerio Tg(wt1b:EGFP) embryo, pronephros
# Assay: fraction of imaged embryos annotated as normal kidney; higher = less nephrotoxic; extreme values may be limits of the assay
# Settings: 25 µM; exposure: 24-48 hpf
# Outline: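 Dechorionated Tg(wt1b:EGFP) zebrafish embryos were exposed in 12-well plates to 25 μM compound in 0.5% DMSO, 5 mM HEPES-buffered E3 with 0.003% PTU, from 24 to 48 hpf at 28.5°C. Tricaine-anaesthetised larvae were oriented dorsally in agarose-filled 96-well plates, and pronephroi were imaged by widefield fluorescence (470 nm, 10 z-slices). Each embryo was manually annotated from maximum projections. The read-out is the fraction of embryos per treatment assigned to the normal-kidney category.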
row,Compound,fraction of imaged embryos annotated as normal kidney
1,CN1CCN(CCCN2c3ccccc3Sc3ccc(C(F)(F)F)cc32)CC1 [Trifluoperazine dihydrochloride],0.833
2,CC1(C)S[C@@H]2[C@H](NC(=O)[C@H](N)c3ccc(O)cc3)C(=O)N2[C@H]1C(=O)O [Amoxicillin],0.833
3,NC(=O)N1c2ccccc2CC(=O)c2ccccc21 [Oxcarbazepine],0.833
4,O=C1c2ccccc2C(=O)C1c1ccccc1 [Phenindione],0.75
5,CC(=O)[C@H]1CC[C@H]2[C@@H]3CC=C4C[C@@H](O)CC[C@]4(C)[C@H]3CC[C@]12C [Pregnenolone],0.583
6,CN1CCN(CC(=O)N2c3ccccc3C(=O)Nc3cccnc32)CC1 [Pirenzepine dihydrochloride],0.75
7,COCC1=C(C(=O)OC(C)OC(=O)OC(C)C)N2C(=O)[C@@H](NC(=O)/C(=N\OC)c3csc(N)n3)[C@H]2SC1 (stereo not given in full) [Cefpodoxime proxetil],1
8,CC(C)OC(=O)CCC/C=C\C[C@@H]1[C@@H](CC[C@@H](O)CCc2ccccc2)[C@H](O)C[C@@H]1O [Latanoprost],0.833
9,CN(C/C=C/c1ccccc1)Cc1cccc2ccccc12 [Naftifine hydrochloride],0.9
10,C#C[C@]1(OC(C)=O)CC[C@H]2[C@@H]3CCC4=C[C@@H](OC(C)=O)CC[C@@H]4[C@H]3CC[C@@]21C [Ethynodiol diacetate],0.75
11,CN(C)CCC(c1ccc(Cl)cc1)c1ccccn1 (stereo not given) [Chlorpheniramine maleate],0.667
12,COc1cc([C@@H]2c3cc4c(cc3[C@@H](O[C@@H]3O[C@@H]5CO[C@@H](C)O[C@H]5[C@H](O)[C@H]3O)[C@H]3COC(=O)[C@H]23)OCO4)cc(OC)c1O [Etoposide],0.75
13,CCC[C@H](N[C@@H](C)C(=O)N1[C@H](C(=O)O)C[C@@H]2CCCC[C@@H]21)C(=O)OCC [Perindopril],0.917
14,CC(=O)O[C@]1(C(C)=O)CC[C@H]2[C@@H]3C=C(C)C4=CC(=O)CC[C@@H]4[C@H]3CC[C@@]21C [Nomegestrol acetate],0.909
15,Fc1ccc([C@@H]2CCNC[C@H]2COc2ccc3c(c2)OCO3)cc1 [Paroxetine Hydrochloride],1
16,O=C(O)Cc1sc(-c2ccccc2)nc1-c1ccc(Cl)cc1 [Fentiazac],0
17,Clc1ccc2c(c1)C(N1CCNCC1)=Nc1ccccc1O2 [Amoxapine],0.75
18,CC[C@H]1OC(=O)[C@H](C)[C@@H](O[C@H]2C[C@@](C)(OC)[C@@H](O)[C@H](C)O2)[C@H](C)[C@@H](O[C@@H]2O[C@H](C)C[C@H](N(C)C)[C@H]2O)[C@](C)(O)C[C@@H](C)[C@@H]2N[C@@H](COCCOC)O[C@H]([C@H]2C)[C@]1(C)O [Dirithromycin],1
19,CCOC(=O)[N-]c1c[n+](N2CCOCC2)no1 [Molsidomine],0.833
20,NC[C@@H]1O[C@H](O[C@H]2[C@@H](O)[C@H](O[C@@H]3[C@@H](O)[C@H](N)C[C@H](N)[C@H]3O[C@H]3O[C@H](CO)[C@@H](O)[C@H](O)[C@H]3N)O[C@@H]2CO)[C@H](N)[C@@H](O)[C@@H]1O [Paromomycin sulfate],0.75

row,Compound,fraction of imaged embryos annotated as normal kidney
1,CN(C)CCC(c1ccccc1)c1ccccn1 (stereo not given) [Pheniramine maleate],0.833
2,O=C(O)COC(=O)Cc1ccccc1Nc1c(Cl)cccc1Cl [Aceclofenac],0.25
3,CCN(CC)CCCC(C)Nc1ccnc2cc(Cl)ccc12 (stereo not given) [Chloroquine diphosphate],1
4,COc1ccc(C(=O)NCc2cccnc2)cc1C(=O)NCc1cccnc1 [Picotamide monohydrate],0.75
5,CCN(Cc1ccncc1)C(=O)C(CO)c1ccccc1 (stereo not given) [Tropicamide],0.75
6,Cc1c(C)c2c(c(C)c1O)CCC(C)(C(=O)O)O2 (stereo not given) [Trolox],0.833
7,C#CCN[C@@H]1CCc2ccccc21 [Rasagiline],0.667
8,CNC(=C[N+](=O)[O-])NCCSCc1csc(CN(C)C)n1 [Nizatidine],0.917
9,"C[C@](N)(Cc1ccc(O)c(O)c1)C(=O)O [Methyldopa (L,-)]",0.909
10,CNc1ncnc2c1ncn2[C@@H]1O[C@H](CO)[C@@H](O)[C@H]1O [N6-methyladenosine],1
11,Nc1ccc(S(=O)(=O)c2ccc(N)cc2)cc1 [Dapsone],0.5
12,CC(C)C(=O)c1c(C(C)C)nn2ccccc12 [Ibudilast],1
13,OC(CCN1CCCC1)(c1ccccc1)C1CCCCC1 (stereo not given) [Procyclidine hydrochloride],0.833
14,C=C1c2c(Cl)ccc(O)c2C(=O)C2=C(O)[C@]3(O)C(=O)C(C(N)=O)=C(O)[C@@H](N(C)C)[C@@H]3[C@@H](O)[C@H]12.O=C(O)c1cc(S(=O)(=O)O)ccc1O [Meclocycline sulfosalicylate],0.917
15,CCOC(=O)[C@H](CCc1ccccc1)N[C@@H](C)C(=O)N1Cc2ccccc2C[C@H]1C(=O)O [Quinapril hydrochloride],1
16,O=C(Nc1ccc([N+](=O)[O-])cc1Cl)c1cc(Cl)ccc1O [Niclosamide],0.455
17,COc1ccc2c(c1)c(CC(=O)O)c(C)n2C(=O)c1ccc(Cl)cc1 [Indomethacin],0
18,COc1cc(N)c(Cl)cc1C(=O)NC1CCN(Cc2ccccc2)CC1 [Clebopride maleate],0.917
19,NCCC[C@H](N)CC(=O)N[C@H]1CNC(=O)[C@H]([C@H]2C[C@H](O)NC(N)=N2)NC(=O)/C(=C/NC(N)=O)NC(=O)[C@H](CO)NC(=O)[C@H](CO)NC1=O [Viomycin sulfate],0.833
20,O=C(O)c1cc(=O)c2c(OCC(O)COc3cccc4oc(C(=O)O)cc(=O)c34)cccc2o1 [Cromolyn disodium salt],0.909
